pPAFAH inh: pPAFAH (human) enzyme inhibition | Q13093 | recombinant pPAFAH, FP-rhodamine probe fluorescence polarization | inhibition, % at 3.39 µM | 330,000 tested, 1.5% active;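 active means inhibition above the mean inhibition across the screen plus 3 SD, cut at about 25% in these data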;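 further: inhibitors block binding of the rhodamine activity-based probe so polarization drops; 0% = enzyme with DMSO and 100% = wells lacking pPAFAH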
PAFAH1B3 inh: inhibitors of human PAFAH1B3 | AID 492972 | inhibition, % at 3.39 µM | 340,000 tested, 0.28% active | recombinant PAFAH1B3, FP-rhodamine probe, fluorescence polarization;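 active means inhibition above the screen-wide average of all tested compounds plus 3 SD, cut at about 25% in these data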;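 further: 0% = enzyme with DMSO only and 100% = wells lacking PAFAH1B3 protein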
Target sequence (Q15102 whole entry, looked up): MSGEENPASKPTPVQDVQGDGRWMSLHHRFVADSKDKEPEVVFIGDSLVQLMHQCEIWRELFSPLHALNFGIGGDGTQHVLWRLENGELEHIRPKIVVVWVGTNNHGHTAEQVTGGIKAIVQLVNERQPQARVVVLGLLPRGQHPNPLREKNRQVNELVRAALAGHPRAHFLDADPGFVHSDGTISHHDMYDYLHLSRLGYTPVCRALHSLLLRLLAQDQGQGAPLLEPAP
PAFAH1B2 FP inh: PAFAH1B2 (human) inhibition; AID 492953; recombinant PAFAH1B2, FP-rhodamine activity probe, fluorescence polarization; P68402; 340,000 tested, 1.2% active; inhibition, % at 3.39 µM;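 active means inhibition above the mean of all tested compounds plus 3 SD, cut at about 24% in these data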;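 further: 0% = enzyme with DMSO and 100% = wells lacking PAFAH1B2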
Fam108B counter: blocks mouse Fam108B hydrolase in RBBP9 counter-screen; recombinant Fam108B, FP-Rh probe fluorescence polarization; inhibition, % at 9.51 µM; 300,000 tested, 0.33% active; AID 1947;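 active means inhibition above the screen mean inhibition plus 3 SD, computed separately per campaign, cut at about 18% in these data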;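 further: inhibitors lower polarization as less probe binds the enzyme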
PAFAH2 inh: inhibitors of human PAFAH2 | Q99487 | recombinant PAFAH2, FP-rhodamine activity probe, fluorescence polarization | inhibition, % at 3.39 µM | 340,000 tested, 0.99% active;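 active means inhibition above the mean over all tested compounds plus 3 SD, cut at about 30% in these data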;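 further: inhibitors block probe labeling of enzyme so polarization drops; 0% = enzyme with DMSO and 100% = wells lacking PAFAH2 protein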
PME-1 primary: blocks human protein phosphatase methylesterase 1. recombinant PME-1, FP-Rh probe fluorescence polarization. inhibition, % at 5.9 µM. AID 2130. Q9Y570. 320,000 tested, 0.53% active;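 active means inhibition above the campaign mean of all compounds plus 3 SD, cut at about 26% in these data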;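 further: competitive labeling of PME-1 active site by serine hydrolase directed probe; 0% = PME-1 with DMSO and 100% = wells lacking PME-1 enzyme; inhibitors block probe labeling so polarization falls and inhibition rises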
Target sequence (Q9Y570 whole entry, looked up): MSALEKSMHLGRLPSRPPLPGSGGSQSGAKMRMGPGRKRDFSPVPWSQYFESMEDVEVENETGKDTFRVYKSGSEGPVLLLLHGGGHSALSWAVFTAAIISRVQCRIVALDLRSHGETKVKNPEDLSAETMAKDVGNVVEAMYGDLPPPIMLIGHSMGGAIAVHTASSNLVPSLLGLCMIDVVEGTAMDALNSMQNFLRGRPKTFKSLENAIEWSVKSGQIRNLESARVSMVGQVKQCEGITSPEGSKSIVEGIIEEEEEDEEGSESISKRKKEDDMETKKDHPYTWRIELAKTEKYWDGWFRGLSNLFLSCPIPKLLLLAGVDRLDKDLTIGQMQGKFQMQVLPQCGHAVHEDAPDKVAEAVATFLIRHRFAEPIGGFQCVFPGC
Numbers without * were called inactive; x = no result given. This is a sample that favours compounds with a hit; in the whole collection about 2.8% have one here.

SMILES	pPAFAH inh	PAFAH1B3 inh	PAFAH1B2 FP inh	Fam108B counter	PAFAH2 inh	PME-1 primary
O=[N+]([O-])c1cccc(C2Nc3cccc4cccc(c34)N2)c1	13	11	-1	21*	-13	21
COc1cc(/C=N/NC(=O)c2sc3nc(C)cc(C)c3c2N)ccc1O	31*	x	x	3	x	18
CCOc1ccccc1NC(=O)CCCc1ccc(OC)c(C)c1	5	5	4	4	-9	-2
CCc1nn(C)c2c(=O)c(=O)c2n(C)[nH]1	-3	10	9	8	5	1
Cc1nnc(-c2ccc(Oc3ccc(Br)cc3)c([N+](=O)[O-])c2)o1	16	-14	8	0	-3	-3
CCSc1nc2ccccc2c(=O)n1-c1c(C)n(C)n(-c2ccccc2)c1=O	-2	15	-2	4	0	6
Cc1nc(N)sc1-c1csc(N(C)c2ccc(O)cc2)n1	27*	6	3	-2	5	-4
O=C(COC(=O)c1sc2ccccc2c1Cl)NC1CCCCC1	31*	0	0	-1	-8	-2
O=C(CNc1cccc([N+](=O)[O-])c1)N1CCN(S(=O)(=O)c2ccc(Cl)cc2)CC1	x	5	24*	x	6	x
O=C(C[C@H]1C/C=C\CC[C@H](Cc2ccc(F)cc2)C(=O)OC[C@H]2CCCN2C1=O)N[C@@H](CO)Cc1ccccc1	27*	-2	7	x	23	x
COC(=O)c1cc(NS(=O)(=O)c2ccc(N3CCOCC3)c([N+](=O)[O-])c2)cc(C(=O)OC)c1	5	5	-1	0	5	-1
NC1=NC(=O)/C(=C\c2ccco2)S1	30*	14	8	15	21	-5
CCC(=O)Nc1cc(C)c(NC(=O)C23CC4CC(CC(C4)C2)C3)cn1	-2	-2	32*	-4	5	2
O=c1c2ccccc2[nH]c2ccc(O)cc12	29*	14	10	8	18	-4
CC(C)(C)c1cc(=O)[nH]c(SCc2ccccc2Cl)n1	27*	4	12	-3	16	-1
O=C1c2cccnc2-c2ncccc21	4	0	3	0	0	-2
COc1ccc2nc3oc(C(=O)N4CCC(C(N)=O)CC4)cc3cc2c1	31*	18	-1	8	5	0
CCCCOC(=O)c1ccc(OC(=O)c2cccnc2)cc1	0	-2	-3	0	2	-3
CCN(Cc1ccccc1)C(=O)c1cc2cc(OC)c(OC)cc2[nH]1	33*	2	5	0	1	-9
COC(=O)c1sc2nc(C)cc(C)c2c1N	3	6	2	0	0	-1
Cc1cccc(NC(=S)NCCSc2ccc(Cl)cc2)c1	4	-4	28*	-5	3	-3
[C-]#[N+][C@H](O[C@@H]1O[C@H](CO)[C@@H](O)[C@H](O)[C@H]1O)c1ccccc1	7	0	4	2	-5	5
Cc1ccc(SCCC(=O)NCCSCc2ccccc2C)cc1	4	2	42*	-3	-1	-6
Cc1ccc(SCC(=O)OCn2nnc3ccccc3c2=O)cc1C	30*	6	6	-4	-8	0
CC(C)S(=O)(=O)C1=NSC2=NC(=O)/C(=C\c3ccc(-c4cccc(C(=O)O)c4)o3)C(=N)N21	x	7	-1	x	-11	x
SMILES	pPAFAH inh	PAFAH1B3 inh	PAFAH1B2 FP inh	Fam108B counter	PAFAH2 inh	PME-1 primary
CS(=O)(=O)Oc1ccc(/C=C2\C(=N)N3N=C(CC(=O)N4CCOCC4)SC3=NC2=O)cc1Cl	0	4	8	3	11	-8
CC(=C\c1ccccc1)/C=C1/SC(=S)N(C(C(=O)O)C(C)C)C1=O (stereo not drawn)	x	-4	5	x	1	x
Cc1ccc(Nc2c(-c3ccccn3)nc3cc(C)ccn23)cc1	10	4	1	-1	5	6
CN1C(=CC=C2C=C(I)C(=O)C(I)=C2)C(C)(C)c2ccccc21	x	-386	-248	x	-333	x
CSc1ccccc1NC(=O)COC(=O)c1ccccc1O	3	1	0	0	5	0
CCOC(=O)c1c(NC(=O)CSc2nnc(C)s2)sc2c1CCC(CC)C2 (stereo not drawn)	26*	-17	-1	0	-11	-6
COc1cc(C=O)ccc1OCCOCCOc1cc(C)ccc1Cl	3	-1	-1	0	-7	4
Cc1ccc(S(=O)(=O)N2CCOC2CNC(=O)C(=O)NCc2ccc(Cl)cc2)cc1 (stereo not drawn)	10	-3	29*	5	-6	8
COc1ccc(C(=O)NC(=O)CSc2n[nH]c(N)n2)cc1	-1	6	7	x	2	x
O=C(COC(=O)/C=C/c1ccc(Cl)cc1Cl)NCCC1=CCCCC1	5	3	1	2	-4	3
CC(C(=O)Nc1ccccn1)(c1ccccc1)c1ccccc1	x	0	-2	x	-12	x
COc1ccccc1CNC(=O)c1ccc(NC(=O)CC2SC(N3CCCC3)=NC2=O)cc1 (stereo not drawn)	4	15	7	x	1	x
COc1cc(C2C(C(=O)c3ccc(C)o3)=C(O)C(=O)N2CCN2CCOCC2)ccc1OCCC(C)C (stereo not drawn)	x	8	4	x	-5	x
O=C(c1cccc(S(=O)(=O)N2CCOCC2)c1)N(Cc1ccco1)Cc1cccs1	2	3	1	x	0	9
COCCN(C(=O)COC(=O)c1cc(C)oc1C)c1c(N)n(Cc2ccccc2)c(=O)[nH]c1=O	6	8	-2	4	6	1
CC(C)C(NS(=O)(=O)c1cccc(C(F)(F)F)c1)C(=O)N1CCc2ccccc2C1 (stereo not drawn)	-3	4	26*	1	7	3
O=C1CCCC(O)=C1N=Nc1ccc2c(c1)OCO2	2	-4	-3	1	3	-5
Cc1cccc(N2CCN(C(=O)n3ccnc3)CC2)c1C	33*	14	-1	3	7	-6
CCc1ccccc1NC(=S)NCCSc1ccc(Cl)cc1	31*	-3	37*	-4	4	-1
Cc1ccc(NS(=O)(=O)c2ccc(/C=C/C(=O)O)cc2)cc1Cl	29*	-3	14	2	10	5
COc1ccc(NC(=S)Nc2ccc(OCc3ccccc3)cc2)c(OC)c1	6	5	5	2	-2	7
Cn1c(CNC(=O)c2ccc(Cl)cc2)nnc1SCC(=O)Nc1sc2c(c1C#N)CCCC2	4	3	26*	-5	-1	3
CCN(CC)CCCNC(=O)CSc1nc(-c2ccc(F)cc2)cc(C(F)(F)F)n1	4	4	1	-1	1	-3
CC(=O)N1CCC(C(=O)Nc2ccc(S(=O)(=O)N3CCC(C)CC3)cc2)CC1	-1	-2	29*	4	8	0

Bioassay records (PubChem)
